High-throughput results: PubChem, National Center for Advancing Translational Sciences (NCATS)
D2 ag-1 = activates the human D2 dopamine receptor. P14416. DiscoveRx PathHunter D2 beta-arrestin, luminescence, 90 min; 100% = 57 uM dopamine signal. activation, % (concentration not given with the values). 360,000 tested, 0.084% active. AID 624465; in the data active = activation above about 40%; inconclusive = between about 15% and that limit
Target sequence (P14416 whole entry, looked up): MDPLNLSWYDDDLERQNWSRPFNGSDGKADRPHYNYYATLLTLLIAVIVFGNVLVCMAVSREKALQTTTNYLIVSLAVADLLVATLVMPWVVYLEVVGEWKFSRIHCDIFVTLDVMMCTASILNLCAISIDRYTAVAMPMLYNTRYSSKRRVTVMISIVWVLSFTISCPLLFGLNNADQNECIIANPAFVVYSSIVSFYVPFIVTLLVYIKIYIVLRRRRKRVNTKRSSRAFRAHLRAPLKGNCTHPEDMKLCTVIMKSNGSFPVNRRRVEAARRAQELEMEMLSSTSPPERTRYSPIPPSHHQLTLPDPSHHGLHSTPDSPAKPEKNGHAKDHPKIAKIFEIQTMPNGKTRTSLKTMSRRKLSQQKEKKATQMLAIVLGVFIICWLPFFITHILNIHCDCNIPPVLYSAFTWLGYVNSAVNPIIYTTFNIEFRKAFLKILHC
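Agonist mode: compounds alone added to overnight-plated D2 PathHunter cells for 90 min at 37 C, with 57 uM final dopamine (EC100) defining full response. Beta-arrestin recruitment detected by chemiluminescent reagent, read after 1 h at ambient temperature.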
D2 antagonist = D2 dopamine receptor (human) antagonism. P14416. HEK293 TREx D2 cells, calcium flux, dopamine EC80. inhibition, % at 10 µM. 340,000 tested, 2% active. AID 485344; in the data active = inhibition above about 30%; inactive = below that, where a call was filed; also: 0% is about no effect
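Tetracycline-induced HEK293 T-REx cells expressing D2 force-coupled to calcium signalling were dye-loaded, exposed to compound for 180 s, then challenged with an EC80 of dopamine; calcium flux was followed kinetically for a further 180 s.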
D2 ag-2 = agonists of human D2 dopamine receptor. HEK293 T-REx D2 cells, calcium flux agonist mode. activation, % at 2 µM. 340,000 tested, 0.53% active;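 active = activation over 3 SD above normal in the single-dose calcium agonist read, cut at about 30% in these data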; also: 0% is about no effect
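Agonism scored from kinetic calcium signal (1 read/sec, 180 s) following compound pin transfer, after a 10 s baseline. Cells: HEK293 Trex line expressing inducible D2 receptor coupled to calcium, dye-loaded after overnight culture at 30 C.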
D2 PAM-1 = D2 dopamine receptor (human) potentiation; P14416; HEK293 T-REx D2, calcium flux, EC20 dopamine potentiation; potentiation, % at 10 µM; 340,000 tested, 0.34% active;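 active = potentiation over 3 SD above the plate norm, cut at about 30% in these data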; also: 0% is about no effect
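Potentiation of an EC20 dopamine calcium response measured kinetically over 180 s, after a preceding 180 s compound-only read flagging agonists. Cells: inducible Hek293 Trex D2 line, 4000/well, cultured overnight at 30 C before dye loading.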
D2 PAM-2 = positive allosteric modulators of human D2 dopamine receptor; 360,000 tested, 0.23% active; potentiation, % (concentration not given with the values); P14416; DiscoveRx D2 beta-arrestin cells, luminescence, 90 min; 100% = 57 uM dopamine signal; AID 624464; in the data active = potentiation above about 50%; inconclusive = mostly about 30% to 49%
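D2 cells co-treated with compound plus 50 nM dopamine (EC20) for 90 min at 37 deg C to detect potentiation. Beta-arrestin recruitment was read as enzyme-fragment luminescence after 1 h at ambient temperature. Full response was set by 57 uM dopamine.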
D3 ag = confirmation of human D3 dopamine receptor agonists, beta-arrestin | Potency, µM (doses to about 76.9 µM), for inactives: at the top dose activation, most hits filed as activators | 2,300 tested, 4% active | shares compounds with D2 ag-2 | DiscoveRx D3 beta-arrestin cells, luminescence, 90 min | AID 720506;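 also: potency is read from the fitted curve at half-maximal effect; 100% = dopamine control response; nearly all actives have a fitted effect of over 70% in size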
D2 ag-3 = counter-screen for D3 agonists: human D2 dopamine receptor agonism | shares compounds with D2 ag-2 | DiscoveRx PathHunter D2 beta-arrestin, luminescence, 90 min; response scale: percent relative to full dopamine signal | Potency, µM (titrated, usually from 76.9 µM), without a hit: top-dose activation, actives largely listed as activators | 2,300 tested, 5.9% active | AID 720507; also: potency is read from the fitted curve at half-maximal effect; % of control where 0% means no effect; nearly all actives have a fitted effect of over 70% in size
Active calls of the source: *; ? = inconclusive; / = no result shown. The list is not random: actives were taken first. Their share in the collection is about 2.4%. Unless noted, calls follow the shape of the dose curve; as a rule, active = well fitted activation curve with a large enough effect; inconclusive = small, poorly fitted or top-dose-only effect; inactive = flat fitted curve, though single readings scatter.

SMILES	D2 ag-1	D2 antagonist	D2 ag-2	D2 PAM-1	D2 PAM-2	D3 ag	D2 ag-3
O=C(CN1CCc2ccccc2C1)NC1CCCC1	1.5	13.8	-1.6	9.5	-8.2	2.2%	3.7%
Cc1cccc(C(=O)NC(=S)NNC(=O)c2ccc(Cl)cc2)c1	-2.2	-0.9	74.7*	-15.3	-15.8	-12.7%	-9.1%
COc1ccc(-c2noc(CN3CCN(C(=O)c4cccs4)CC3)n2)c(OC)c1OC	-9.4	-2.6	28.8	-13.3	-6.1	1.2%	4.7%
COc1ccc(-c2onc(C)c2C)cc1S(=O)(=O)Nc1cc(Cl)ccc1C	/	/	0.4	1.4	/	/	/
CC(=O)c1cccc(OCC(O)CN2CCN(C(=O)c3ccco3)CC2)c1 (stereo not given)	?	/	/	/	1.6	18.1%	?
CCOc1ccc(S(=O)(=O)N2CCCCC2)c(C)c1C	-3.1	12.3	-2.4	-6.8	0.6	-10.5%	-0.7%
O=C(c1ccco1)N1CCN(c2c([N+](=O)[O-])nn(-c3ccc(Cl)cc3)[n+]2[O-])CC1	2.6	11.9	0.6	4.2	22.3	/	/
O=C(CCN1CCN(c2ccccc2)CC1)NNC(=O)Cc1ccc(Br)cc1	12.2	70.4*	77.4*	-22.8	-27.1	-3.0%	24.0%
COc1ccc(-n2c(-c3ccc(C)cc3)cc3c2CC(C)(C)CC3=O)c(OC)c1	/	/	0.2	-5.8	/	/	/
CC(=O)CSc1nnc(-c2ccc(S(=O)(=O)N3CCOCC3)cc2)n1C	0.9	/	/	/	-3.4	-1.8%	-3.3%
CSc1ncccc1C(=O)Nc1ccc(OC(F)(F)F)cc1	-1.1	-20.6	1.1	-4.0	-1.4	/	/
CC(C(=O)N(C)Cc1ccccc1)N1CCN(C/C=C/c2ccccc2)CC1 (stereo not given)	?	68.7*	68.6*	-15.7	-4.1	?	?
O[C@@H]1CN(Cc2ccc(-n3cccn3)cc2)CC[C@H]1N1CCN(c2ccccc2F)CC1	7.6	38.5*	65.0*	-23.5	-1.4	16.7%	?
COc1ccc(-c2c(C#Cc3ccsc3)c3cc(-c4ccc5c(c4)OCO5)ccc3n2C)cc1	-1.1	4.5	0.5	-1.4	-3.3	0.5%	-1.3%
COc1cccc(C(C)NC(=O)Nc2ccccc2Cl)c1 (stereo not given)	3.2	-19.6	-1.0	13.3	-2.9	-5.2%	-1.7%
C/C(=N\NC(=S)NC1CCCCC1)c1ccccc1	11.2	40.7*	44.6*	-22.7	-43.8	2.5%	30.0%
CSc1ccc(CCNC(=O)c2c(C)nn(-c3ccc(F)cc3)c2-n2cccc2)cc1	/	/	0.4	2.2	/	/	/
CCCn1c2ccccc2c2cnn(CC(=O)OC)c(=O)c21	-2.8	-8.7	41.1*	2.8	-12.0	0.7%	-0.7%
CC(C)(C)c1ccc(O)c(N=Cc2cc(Br)ccc2O)c1	-1.1	9.3	0.3	3.5	0.3	/	/
CCOc1ccc(NC(=O)CSC2=Nc3ccccc3C3=NC(CC(=O)NCc4ccccc4OC)C(=O)N23)cc1 (stereo not given)	/	/	-5.7	-15.3	/	/	/
CC(C)[C@@H](COc1ccccc1)N1CCN(Cc2ccccc2)CCC1=O	2.7	-18.9	-1.5	1.2	5.7	/	/
CCCc1cc(=O)oc2cc(C)cc(OCC(=O)NC(Cc3c[nH]c4ccc(O)cc34)C(=O)O)c12 (stereo not given)	-3.9	-23.6	0.2	7.7	-2.4	/	/
O=C(C[n+]1cc(-c2ccccc2)n2c1CCC2)N1c2ccccc2Sc2ccccc21	0.1	36.8*	64.1*	-29.5	-24.0	0.7%	12.3%
Cc1ccc2c(CC(=O)N(Cc3ccc(Cl)cc3)Cc3ccco3)coc2c1	/	/	-1.0	2.6	/	/	/
COc1cc([N+](=O)[O-])ccc1NC(=O)CCN1C(=O)C2C3CCC(C3)C2C1=O (stereo not given)	4.5	/	/	/	-21.4	/	/
SMILES	D2 ag-1	D2 antagonist	D2 ag-2	D2 PAM-1	D2 PAM-2	D3 ag	D2 ag-3
O=C(/C=C/c1cccc(C(F)(F)F)c1)NNC(=O)c1ccncc1	-4.8	4.7	-0.2	-5.9	-68.8	-11.4%	-7.0%
CC(C)(O)C#Cc1ccc(CN2CCN(C3CCCCC3)C(CCO)C2)s1 (stereo not given)	-1.3	-7.0	41.8*	-9.9	-11.5	-14.9%	2.1%
Cc1cc(C)c(NC(N)=S)c(C)c1	-5.1	5.6	0.2	-1.0	-3.7	-0.1%	-3.7%
CCN(CC)S(=O)(=O)c1ccc(C(=O)N2CC(=O)Nc3ccc(F)cc3C2c2ccccc2)cc1 (stereo not given)	/	/	0.8	2.1	/	/	/
CCNC(=O)CCSc1nnc(-c2ccc(O)cc2)o1	/	/	-0.9	7.3	/	/	/
CCCNC(=O)C(Cc1ccc(Br)cc1)NC(=O)c1ccc(C#N)cc1 (stereo not given)	-1.5	19.4	-0.2	-0.6	-0.6	-8.2%	-4.1%
COc1ccc(C(=O)c2ncc(C(F)(F)F)cc2Cl)cc1	1.8	-9.5	-0.4	6.8	-6.9	/	/
CC1CCCN(CCOCCSc2ccccc2)C1 (stereo not given)	-5.0	1.5	-2.5	-19.9	-26.3	/	/
COc1ccc(CN2CCN(C(=O)c3ccc(S(=O)(=O)N4CCCCCC4)cc3)CC2)cc1	-1.4	/	/	/	-4.1	6.0%	13.8%
O=C(O)CCSc1ccc([N+](=O)[O-])cc1[N+](=O)[O-]	13.7	/	/	-3.6	1.7	?	5.8%
CCn1c(CNC(=O)c2ccc(OC)cc2)nnc1SCC(=O)Nc1ccc(F)cc1	/	/	0.7	8.9	/	/	/
N#Cc1c(NCCN)nc(NCc2ccccc2)c2c1CCN(Cc1ccccc1)C2	-1.1	/	/	/	2.3	/	/
CCCN(C(=O)c1sc2nc3n(c(=O)c2c1C)CCCC3)c1ccccc1C	/	/	-0.9	-4.2	/	/	/
O=C(CNS(=O)(=O)c1ccccc1)OCC(=O)c1ccc([N+](=O)[O-])cc1	13.5	-6.3	-0.4	3.4	11.2	/	/
COc1ccc(CNC(=O)CCC2N=C3c4ccccc4N=C(SCc4cccc(F)c4)N3C2=O)cc1 (stereo not given)	/	/	-5.7	14.1	/	/	/
COc1cc(C)c(NC(=O)C(=S)NCCc2ccccc2)cc1C	1.5	-10.8	5.4	9.2	1.2	9.6%	23.9%
Nc1cccc(C#Cc2ccc3c(=O)c4ccccc4oc3c2)c1	-1.3	3.6	-1.1	6.6	-8.6	0.0%	0.3%
COc1ccccc1N1CCN(C(=O)c2ccc3c(c2)N(Cc2ccccc2)C(=O)c2ccccc2S3(=O)=O)CC1	/	/	4.9	10.5	/	/	/
Cc1noc(C)c1C(=O)N1CCN(c2ccccc2O)CC1	-6.4	-5.7	0.0	-0.9	-20.2	6.6%	-0.7%
COc1cccc(CN2CCN(C3CCN(c4cccc(C)c4C)CC3)CC2CCO)c1 (stereo not given)	?	73.0*	70.8*	-9.3	14.9	?	?
